# Measured values taken from PubChem BioAssay (NCI).
# About 83,000 compounds went through this panel and 20% of them were active in at least one assay; those are over-represented in the sample as a whole.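 Treatment: one concentration, 48 hours, 96-well format. Scoring: percent growth, with anything below 10 considered active.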 Unmarked numbers belong to inactive results. The source made the active and inactive calls.
# System: SK-OV-3 ovarian
# Assay: NCI-60 one-dose screen, 48 h (100 = growth as untreated, 0 = no growth, -100 = all killed)
# Conditions: 10 µM
row,SMILES,growth
1,CCC(=O)Nc1nnc(Cc2ccc(OC)c(OC)c2)s1,24.7%
2,NC(=O)c1cc(Cl)ccc1NC(=O)COc1ccccc1,62.8%
3,CCC12CCC3c4ccc(O)cc4CCC3C1CC(O)C2O (stereo not given),98.7%
4,O=C1NC(=S)S/C1=C\c1cccc([N+](=O)[O-])c1,104%
5,CCCCCn1c(=N)n(CC(O)COc2cccc(C)c2)c2ccccc21 (stereo not given),13.1%
6,Cn1c2ccccc2c2nn(C(=O)c3ccccc3)c(=O)nc21,116%
7,N#CC1=C(N)Oc2cc(N)ccc2C1c1ccc(F)cc1 (stereo not given),85.2%
8,COc1ccc(-c2c3c(N)c4c(nc3nc3c2c(C)nn3-c2ccccc2)CCCCC4)cc1,85.6%
9,CC(C)OC1=C(Cl)C(=O)c2ccccc2C1=O,103%
10,O=c1[nH]c(-c2ccccn2)nc2sc3c(c12)CCCCCC3,45.2%
11,COc1c(O)c2c3c(c1OC)-c1ccccc1CC3N(S(=O)(=O)c1ccc(C)cc1)CC2 (stereo not given),48.9%
12,COc1cc(-c2nc3ccccc3o2)cc(CN2CCN(c3ccccc3)CC2)c1O,116%
13,O=C1/C(=C/c2ccccc2F)CNC/C1=C\c1ccccc1F,-45.1% (active)
14,CN([N-]C(=O)CC(=O)[N-]N(C)C(=S)c1ccccc1)C(=S)c1ccccc1.[Cu+2],-99.1% (active)
15,COC(=O)c1ccc(C(=O)Nc2ccccc2N)cc1,92.6%
16,FC(F)(F)c1cc(CNc2ncc(Br)c(Cl)n2)cc(C(F)(F)F)c1,92.5%
17,COc1ccc(NC(=O)COc2ccccc2)c(C(N)=O)c1,4.18% (active)
18,Cn1c2ccccc2c2nn(Cc3ccccc3)c(=O)nc21,105%
19,CCCCNNC(=O)c1ccc(Br)cc1,85%
20,Cc1nc2cc(Nc3nc(Nc4ccc(F)cc4)nc(-c4cccs4)n3)ccc2n1Cc1ccccc1,95.1%

row,SMILES,growth
1,Cc1ccc(C2SCC(=O)N2NC(=O)c2[nH]c3ccc(F)cc3c2-c2ccccc2)cc1 (stereo not given),107%
2,O=S(=O)(OCCO)c1ccccc1,109%
3,Cc1ccc(S(=O)(=O)N2CCc3ccc(O)c4c3C2CCc2ccccc2-4)cc1 (stereo not given),101%
4,Cc1nc2cc(Nc3nc(N4CCOCC4)nc(N4CCN(C)CC4)n3)ccc2n1Cc1ccccc1,103%
5,Clc1ccc(C2=NN(c3ccccc3)[C@H](c3cn(-c4ccccc4)nc3-c3ccccc3)C2)cc1,107%
6,COc1cccc(OC)c1OC(=O)c1ccccc1,106%
7,CCSc1nnc2c3cc(Br)ccc3n(C)c2n1,105%
8,Cc1nn(-c2ccccc2)c2nc3nc4c(c(N)c3c(-c3ccc(Cl)cc3)c12)CCCC4,101%
9,Cc1ccc(S(=O)(=O)N(c2ccc(Cl)cc2)c2ccc(Br)cc2C(=O)O)cc1,112%
10,Cc1ccc2c(c1)c(Sc1ccc(C(=O)NO)cc1)c1n2CN(C)CC1,21.1%
11,COc1cc(CNCCCN2C(=O)c3ccc4c5c(ccc(c35)C2=O)C(=O)N(CCCNCc2cc(OC)c(OC)c(OC)c2)C4=O)cc(OC)c1OC,-59.6% (active)
12,CCCCCCCCCCCC(=O)[O][Sn]([CH2]CCC)([CH2]CCC)[CH2]CCC,-100% (active)
13,COc1cc(NC(=O)COc2ccccc2)c(C(N)=O)cc1OC,30.4%
14,C=CC(=O)N1CC2(CCC(n3nc(-c4ccc(Oc5ccccc5)cc4)c4c(N)ncnc43)CC2)C1,-24.6% (active)
15,CC(=O)OC[C@H](O)[C@@]1(O)CC[C@H]2[C@@H]3CCC4=CC(=O)CC[C@]4(C)[C@H]3[C@@H](O)C[C@@]21C,90.8%
16,Cc1ccc(S(=O)(=O)N2CCc3ccc(O)c4c3C2Cc2cc(Cl)ccc2-4)cc1 (stereo not given),70%
17,COc1cc(/C=C/C(=O)C(=Cc2ccc(F)c(F)c2)C(=O)/C=C/c2ccc(O)c(OC)c2)ccc1O,94.4%
18,CCOC(=O)c1cc2c(n(C)c1=O)-c1cnn(-c3ccc(OC)cc3)c1CC2,108%
19,Cc1ccc(S(=O)(=O)N2CCc3ccc(O)c4c3C2Cc2ccc3c(c2-4)OCO3)cc1 (stereo not given),7.28% (active)
20,O=C(Nc1nc2ccccc2[nH]1)C(=O)Nc1nc2ccccc2[nH]1,108%

# System: IGROV1 ovarian
# Assay: as above
# Conditions: 10 µM unless noted
row,SMILES,growth
1,CCC(=O)Nc1nnc(Cc2ccc(OC)c(OC)c2)s1,30.1%
2,NC(=O)c1cc(Cl)ccc1NC(=O)COc1ccccc1,54.5%
3,CCC12CCC3c4ccc(O)cc4CCC3C1CC(O)C2O (stereo not given),82.8%
4,O=C1NC(=S)S/C1=C\c1cccc([N+](=O)[O-])c1,120%
5,CCCCCn1c(=N)n(CC(O)COc2cccc(C)c2)c2ccccc21 (stereo not given),28.1%
6,Cn1c2ccccc2c2nn(C(=O)c3ccccc3)c(=O)nc21,101%
7,N#CC1=C(N)Oc2cc(N)ccc2C1c1ccc(F)cc1 (stereo not given),69.4%
8,COc1ccc(-c2c3c(N)c4c(nc3nc3c2c(C)nn3-c2ccccc2)CCCCC4)cc1,86.7%
9,CC(C)OC1=C(Cl)C(=O)c2ccccc2C1=O,99.1%
10,O=c1[nH]c(-c2ccccn2)nc2sc3c(c12)CCCCCC3,42.4%
11,COc1c(O)c2c3c(c1OC)-c1ccccc1CC3N(S(=O)(=O)c1ccc(C)cc1)CC2 (stereo not given),65.6%
12,COc1cc(-c2nc3ccccc3o2)cc(CN2CCN(c3ccccc3)CC2)c1O,86.8%
13,O=C1/C(=C/c2ccccc2F)CNC/C1=C\c1ccccc1F,-6.61% (active)
14,CN([N-]C(=O)CC(=O)[N-]N(C)C(=S)c1ccccc1)C(=S)c1ccccc1.[Cu+2],-93.2% (active)
15,COC(=O)c1ccc(C(=O)Nc2ccccc2N)cc1,74.7%
16,FC(F)(F)c1cc(CNc2ncc(Br)c(Cl)n2)cc(C(F)(F)F)c1,91.7%
17,COc1ccc(NC(=O)COc2ccccc2)c(C(N)=O)c1,46%
18,Cn1c2ccccc2c2nn(Cc3ccccc3)c(=O)nc21,120%
19,CCCCNNC(=O)c1ccc(Br)cc1,60.1%
20,Cc1nc2cc(Nc3nc(Nc4ccc(F)cc4)nc(-c4cccs4)n3)ccc2n1Cc1ccccc1,48.3%

row,SMILES,growth
1,Cc1ccc(C2SCC(=O)N2NC(=O)c2[nH]c3ccc(F)cc3c2-c2ccccc2)cc1 (stereo not given),88.4%
2,O=S(=O)(OCCO)c1ccccc1,113%
3,Cc1ccc(S(=O)(=O)N2CCc3ccc(O)c4c3C2CCc2ccccc2-4)cc1 (stereo not given),113%
4,Cc1nc2cc(Nc3nc(N4CCOCC4)nc(N4CCN(C)CC4)n3)ccc2n1Cc1ccccc1,103%
5,Clc1ccc(C2=NN(c3ccccc3)[C@H](c3cn(-c4ccccc4)nc3-c3ccccc3)C2)cc1,104%
6,COc1cccc(OC)c1OC(=O)c1ccccc1,116%
7,CCSc1nnc2c3cc(Br)ccc3n(C)c2n1,90.8%
8,Cc1nn(-c2ccccc2)c2nc3nc4c(c(N)c3c(-c3ccc(Cl)cc3)c12)CCCC4,104%
9,Cc1ccc(S(=O)(=O)N(c2ccc(Cl)cc2)c2ccc(Br)cc2C(=O)O)cc1,109%
10,Cc1ccc2c(c1)c(Sc1ccc(C(=O)NO)cc1)c1n2CN(C)CC1,42.4%
11,COc1cc(CNCCCN2C(=O)c3ccc4c5c(ccc(c35)C2=O)C(=O)N(CCCNCc2cc(OC)c(OC)c(OC)c2)C4=O)cc(OC)c1OC,-51.2% (active)
12,CCCCCCCCCCCC(=O)[O][Sn]([CH2]CCC)([CH2]CCC)[CH2]CCC,-77.1% (active)
13,COc1cc(NC(=O)COc2ccccc2)c(C(N)=O)cc1OC,43.9%
14,C=CC(=O)N1CC2(CCC(n3nc(-c4ccc(Oc5ccccc5)cc4)c4c(N)ncnc43)CC2)C1,-51.2% (active)
15,CC(=O)OC[C@H](O)[C@@]1(O)CC[C@H]2[C@@H]3CCC4=CC(=O)CC[C@]4(C)[C@H]3[C@@H](O)C[C@@]21C,111%
16,Cc1ccc(S(=O)(=O)N2CCc3ccc(O)c4c3C2Cc2cc(Cl)ccc2-4)cc1 (stereo not given),57.6%
17,COc1cc(/C=C/C(=O)C(=Cc2ccc(F)c(F)c2)C(=O)/C=C/c2ccc(O)c(OC)c2)ccc1O,5.44% (active)
18,CCOC(=O)c1cc2c(n(C)c1=O)-c1cnn(-c3ccc(OC)cc3)c1CC2,115%
19,Cc1ccc(S(=O)(=O)N2CCc3ccc(O)c4c3C2Cc2ccc3c(c2-4)OCO3)cc1 (stereo not given),41.6%
20,O=C(Nc1nc2ccccc2[nH]1)C(=O)Nc1nc2ccccc2[nH]1,81.9%
